Compounds with a hit are over-represented: about 4.3% of the library has one in this group of screens.
NALP1 inh: NALP1 inflammasome inhibitors in reconstituted yeast, colorimetric, S. cerevisiae, triplicate retest. S. cerevisiae NALP1/ASC/caspase-1 growth, X-gal OD620, 72 h. inhibition, % at 10 µM. actives 0.61% (n = 280,000); in the data active means inhibition mostly above about 24%, no sharp cut-off; inactive means mostly below about 32%
UBC13 polyUb: UBC13 polyubiquitin chain formation inhibitors, primary screen, biochemical, TR-FRET, uHTS. inhibition, % at 20 µM. AID 485273, 2010. Ubiquitin-conjugating enzyme E2 N (Homo sapiens), P61088. actives 0.47% (n = 330,000); in the data active means inhibition above about 45%, passing the limit was not always enough; inconclusive means no clear call, values can overlap the other calls
Target sequence (P61088 whole entry, looked up): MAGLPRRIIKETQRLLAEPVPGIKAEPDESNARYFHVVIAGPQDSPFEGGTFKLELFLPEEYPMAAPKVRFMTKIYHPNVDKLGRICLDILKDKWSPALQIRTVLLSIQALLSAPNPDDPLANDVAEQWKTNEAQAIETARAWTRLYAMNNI
dFosB act-1: activators of delta FosB homodimer, primary screen, biochemical, fluorescence polarization, TAMRA-CDK5 oligo, single point | purified delta FosB; percent of positive-control signal above neutral wells | actives 0.99% (n = 340,000) | activation, % at 25 µM | Protein FosB (Mus musculus), P13346;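 active means mean activation above about 17%, with every replicate also reaching it, limit read from the data, passing the limit was not always enough; inconclusive means only one of the two conditions met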
Target sequence (P13346 whole entry, looked up): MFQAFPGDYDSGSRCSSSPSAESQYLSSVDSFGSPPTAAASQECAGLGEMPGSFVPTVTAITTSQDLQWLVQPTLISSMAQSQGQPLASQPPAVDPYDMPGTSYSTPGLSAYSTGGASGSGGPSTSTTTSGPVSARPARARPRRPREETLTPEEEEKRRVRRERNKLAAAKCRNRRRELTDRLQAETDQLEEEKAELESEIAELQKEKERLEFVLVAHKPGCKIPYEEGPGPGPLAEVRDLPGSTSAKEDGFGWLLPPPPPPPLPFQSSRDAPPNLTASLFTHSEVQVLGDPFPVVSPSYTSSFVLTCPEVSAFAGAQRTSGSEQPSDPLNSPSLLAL
GRIN3A LBD mod: binders of NR3A ligand-binding domain, primary screen, biophysical, differential scanning fluorimetry, uHTS. NR3A LBD differential scanning fluorimetry, Tm shift; 0% = protein alone, 100% = glycine-bound protein. Tm shift relative to glycine control, % at 25 µM. actives 2.5% (n = 340,000). AID 1259313, 2017;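 active means melting temperature shift of at least 10% of the positive control shift, at one fixed dose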
Yeast superoxide: reduction of superoxide in aged yeast, primary screen, HTS; S. cerevisiae aged cells, superoxide DHE fluorescence; stronger effect = lower value; superoxide response (% of plate mean), % at 10 µM; actives 0.18% (n = 330,000); AID 2690, 2010;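 active means superoxide response under a set limit, about three screen SD below normal, cut at about 65% in these data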;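 further: yeast aged for seven days with compound at 30 °C before DHE staining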
dFosB act-2: activators of mouse delta FosB DNA binding, confirmation, biochemical, fluorescence polarization, TAMRA-CDK5 oligo, cherry-picked samples. activation, % at 24.9 µM. AID 588690, 2011. 2,400 tested, under 10 active. purified delta FosB; normalised: neutral wells 0, positive control 100. shares compounds with dFosB act-1;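 active means highest replicate activation at or above 34% and every replicate reaching that threshold; inconclusive means meets only one of the two criteria; inactive means meets neither criterion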;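 further: higher polarization means more probe DNA bound by delta FosB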
Each line names hits and unclear results; the compound was inactive in the other large screens (follow-up assays come after a bar, where shown).

Cc1cc(C)cc(N=Cc2c(O)c3ccccc3oc2=O)c1	none
COc1cc(/C=N/NC(=O)c2cc(-c3ccccc3)nc3ccccc23)ccc1O	none
Cc1ccc(N(C(=O)c2snc(C(N)=O)c2N)C(CC(C)C)C(=O)NC2CCCC2)cc1 (configuration not stated)	none
COc1cc(C(=O)OCC(=O)NCc2ccccc2)cc(NC(=O)c2ccco2)c1OC	dFosB act-1 26.5 | dFosB act-2 inactive
COc1ccc(Cl)cc1NC(=O)CN(C)C(=O)c1cc(C)oc1C	none (no result: NALP1 inh)
CCC(C)N(C(=O)CSc1nnc(C)n1C)C1CCS(=O)(=O)C1 (configuration not stated)	none (no result: NALP1 inh)
COc1cc(OC)c(N(C)S(=O)(=O)c2cccc(C(=O)Nc3nnc(C4CC4)s3)c2)cc1Cl	dFosB act-1 63.4 (no result: NALP1 inh) | dFosB act-2 inactive
CC(=O)OCC12COC3c4ccccc4OC(C)(CC1C)C3C2C (configuration not stated)	none
Cc1nn(CC(=O)Nc2ccc3c(c2)nc(CCN2CCCCC2)n3C)c(=O)c2ccccc12	none
Clc1cccc(-c2ccnc3nc(-n4cccc4)nn23)c1	dFosB act-1 37 | dFosB act-2 inactive
N#C/C(=C/c1ccc(N2CCCCC2)o1)C(=O)Nc1ccc2ccccc2c1	none (no result: UBC13 polyUb, Yeast superoxide)
CC(=O)Nc1ccc(N2C(=O)c3ccc(C(=O)Nc4nnc(SCc5ccc(F)cc5)s4)cc3C2=O)cc1	dFosB act-1 56, GRIN3A LBD mod 10 | dFosB act-2 inactive
COC(=O)c1c(C(=O)c2ccc(Br)cc2)n(C)c2ccccc12	none (no result: NALP1 inh)
COCCN(C(=O)COC(=O)COc1ccc2ccccc2c1)c1c(N)n(Cc2ccccc2)c(=O)[nH]c1=O	dFosB act-1 19.5 (no result: NALP1 inh, UBC13 polyUb, Yeast superoxide) | dFosB act-2 inactive
C#CCOCCOCCOCCNc1nc(N2CCOCC2)nc(N2CCN(C(=O)[C@H](Cc3ccc(O)cc3)n3cc([C@@H](N)C(C)CC)nn3)CC2)n1 (some centres not stated)	none
CCCN(C(=O)c1ccco1)c1nnc(-c2ccncc2)s1	none
C=CCn1c(=NC(=O)c2cc(Cl)sc2Cl)sc2cc(S(N)(=O)=O)ccc21	dFosB act-1 25.4 | dFosB act-2 inactive
COc1ccccc1NC(=O)Cn1nnc(C(=O)Nc2ccccc2)c1N	dFosB act-1 33 | dFosB act-2 inactive
COc1cc(CNC(C)c2ccccc2)cc(Cl)c1OCC(=O)Nc1ccccc1 (configuration not stated)	none
CCOC(=O)C1=C(C)N=c2s/c(=C\c3cccc(OCC(=O)O)c3)c(=O)n2C1c1ccccc1OC (configuration not stated)	none
CCCC1=NN2C(=N)/C(=C\c3cc(C)n(-c4cccc(C)c4)c3C)C(=O)N=C2S1	none
COC(=O)CSC1=NS(=O)(=O)c2ccccc21	none
COc1cccc(CNC(=O)C2CCC(CNc3nc(=S)[nH]c4ccccc34)CC2)c1 (configuration not stated)	dFosB act-1 37 | dFosB act-2 inactive
Cc1cccc(C(=O)NCC(=O)OCCOc2ccccc2Cl)c1	none (no result: NALP1 inh)
C=CCN=c1scc(-c2ccco2)n1/N=C/c1ccc(O)c(O)c1O	none
COc1ccc(CNc2nc3c(c(=O)[nH]c(=O)n3C)n2Cc2ccccc2C)cc1	dFosB act-1 18 | dFosB act-2 inactive
CN1CCN(c2nc(Nc3ccc(F)cc3)nc(Nc3ccc(F)cc3)n2)CC1	dFosB act-1 40 | dFosB act-2 inactive
CC(C)Cn1c(N)c(/C=N/NC(=O)c2ccc(Cl)cc2)c(=O)n(C)c1=O	dFosB act-1 19 | dFosB act-2 inactive
Cc1cc(NC(=O)CSc2nnnn2-c2ccc(C)c(Cl)c2)no1	none
COc1cccc(-c2nnc(NC(=O)c3cccs3)s2)c1	dFosB act-1 34.5 | dFosB act-2 inactive
O=P(c1ccccc1)(c1ccccc1)C(O)c1ccc(Br)cc1 (configuration not stated)	none
Cc1cccc(NC(=S)NNC(=O)c2cccc([N+](=O)[O-])c2)c1	none
CCOC(=O)c1cnc(SCC(=O)Nc2sc(C)c(C)c2C#N)nc1N	dFosB act-1 45 | dFosB act-2 inactive
COc1cc(OC)cc(C(=O)NC(=S)Nc2ccc3[nH]c(=O)[nH]c3c2)c1	dFosB act-1 24 | dFosB act-2 inactive
CC(=O)Nc1ccc(NC(=O)Cn2c(=O)n(-c3ccc(F)cc3)c(=O)c3oc4ccccc4c32)cc1	dFosB act-1 21 | dFosB act-2 inactive
COC(=O)C(N)Cc1ccc(O)c(O)c1 (configuration not stated)	none
COc1ccc(CCC(=O)OCC(=O)N(C)c2c(N)n(Cc3ccccc3)c(=O)[nH]c2=O)cc1	none (no result: NALP1 inh)
Cc1cc2[nH]c(=S)[nH]c2cc1C	none (no result: UBC13 polyUb)
CS(=O)(=O)c1ccc(Cl)c(NC(=O)Cc2c(Cl)cccc2Cl)c1	dFosB act-1 41 | dFosB act-2 inactive
COc1ccc(CNC(=O)Cc2csc(Nc3nc(=S)[nH]c4ccccc34)n2)cc1	dFosB act-1 35 | dFosB act-2 inactive
CCc1nnc(NC(=O)c2cccc(S(=O)(=O)N3CCc4ccccc43)c2)s1	dFosB act-1 34.3 | dFosB act-2 inactive
COc1cccc(CC2(CO)CCCN(Cc3ccc4c(c3)OCCO4)C2)c1 (configuration not stated)	none
O=C1CCc2cc(S(=O)(=O)Nc3ccccc3F)ccc2N1	none (no result: NALP1 inh)
CCC(C)NC(=O)Cn1c(=O)n(CCCC(=O)NCc2ccccc2Cl)c(=O)c2ccccc21 (configuration not stated)	dFosB act-1 20 | dFosB act-2 inactive
Cc1c(C(=O)Nc2ccccc2F)sc2ncn(CC(=O)N3CCCCC3)c(=O)c12	none
OC(CNCCc1ccccc1)COc1ccc(OCC(O)CNCCc2ccccc2)cc1 (configuration not stated)	dFosB act-1 19 | dFosB act-2 inactive
COc1ccc(/C=N/NC(=O)c2ccc(NC(C)=O)cc2)cc1COc1ccc(F)cc1F	dFosB act-1 68 | dFosB act-2 inactive
Cc1[nH]nc2c1C(c1ccoc1)C(C#N)=C(N)O2 (configuration not stated)	none (no result: NALP1 inh)
CS(=O)(=O)N(CC(=O)N1CCCCCC1)c1cc(Cl)ccc1Cl	none
CCC1CCCCN1CCCNC(=O)c1ccc(/C=C2/Sc3ccccc3NC2=O)cc1 (configuration not stated)	dFosB act-1 38 | dFosB act-2 inactive
Cn1c(O)c(N=Nc2ccccc2)c2ccccc21	none
